The target in assay [1] is Fibroblast growth factor receptor 4 (Homo sapiens) (UniProt P22455). As to conditions: at 1 µM.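 Further: reported figure is the averaged percent inhibition of FGFR4, from the GSK PKIS kinase screening panel.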
The target in assay [2] is Tyrosine-protein kinase Fgr (Homo sapiens) (UniProt P09769). As to conditions: at 0.1 µM.
For assay [3] the target is unchanged. To be noted: at 1 µM.
The target of assay [4] is Vascular endothelial growth factor receptor 1 (Homo sapiens) (UniProt P17948). As to conditions: at 0.1 µM.
Sequence of Vascular endothelial growth factor receptor 1 (Homo sapiens) (P17948 whole entry): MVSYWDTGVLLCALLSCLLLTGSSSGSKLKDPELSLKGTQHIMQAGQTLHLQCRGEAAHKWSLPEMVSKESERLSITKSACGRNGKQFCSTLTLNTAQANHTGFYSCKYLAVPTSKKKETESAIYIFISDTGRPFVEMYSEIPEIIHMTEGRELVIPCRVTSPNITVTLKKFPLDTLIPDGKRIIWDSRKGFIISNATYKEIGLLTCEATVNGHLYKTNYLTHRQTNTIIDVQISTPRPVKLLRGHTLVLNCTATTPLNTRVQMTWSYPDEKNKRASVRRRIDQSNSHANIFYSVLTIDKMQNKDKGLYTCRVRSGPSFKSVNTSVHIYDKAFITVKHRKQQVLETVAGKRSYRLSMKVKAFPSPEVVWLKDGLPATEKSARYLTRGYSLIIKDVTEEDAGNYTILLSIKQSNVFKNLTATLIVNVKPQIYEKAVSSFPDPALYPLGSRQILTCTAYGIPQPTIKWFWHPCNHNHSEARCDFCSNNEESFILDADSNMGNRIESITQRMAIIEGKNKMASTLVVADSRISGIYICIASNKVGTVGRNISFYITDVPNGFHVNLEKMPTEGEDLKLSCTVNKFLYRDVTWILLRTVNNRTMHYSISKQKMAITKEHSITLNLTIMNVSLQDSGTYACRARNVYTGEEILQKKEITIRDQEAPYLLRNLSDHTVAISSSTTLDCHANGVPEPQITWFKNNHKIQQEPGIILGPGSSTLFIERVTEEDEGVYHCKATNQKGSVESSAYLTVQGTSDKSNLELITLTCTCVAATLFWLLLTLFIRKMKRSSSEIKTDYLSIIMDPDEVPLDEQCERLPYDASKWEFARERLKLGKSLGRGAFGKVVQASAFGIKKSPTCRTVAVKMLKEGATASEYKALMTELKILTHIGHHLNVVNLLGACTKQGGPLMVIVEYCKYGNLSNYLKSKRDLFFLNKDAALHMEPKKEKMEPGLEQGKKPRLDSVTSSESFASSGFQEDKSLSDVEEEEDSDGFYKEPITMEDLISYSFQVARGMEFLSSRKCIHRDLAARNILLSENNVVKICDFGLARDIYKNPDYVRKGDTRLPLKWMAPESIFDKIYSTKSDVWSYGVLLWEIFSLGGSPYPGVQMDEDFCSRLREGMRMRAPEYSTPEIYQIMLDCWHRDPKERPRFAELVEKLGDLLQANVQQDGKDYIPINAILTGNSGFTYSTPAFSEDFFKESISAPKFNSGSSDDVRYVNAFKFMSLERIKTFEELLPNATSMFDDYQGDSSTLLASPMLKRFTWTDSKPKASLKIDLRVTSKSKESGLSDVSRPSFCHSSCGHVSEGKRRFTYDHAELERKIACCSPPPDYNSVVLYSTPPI
Assay [5] has the same target. As to conditions: at 1 µM.
For assay [6], the target named is Receptor-type tyrosine-protein kinase FLT3 (Homo sapiens) (UniProt P36888). As to conditions: at 0.1 µM.
Assay [7] has the same target. As to conditions: at 1 µM.
Assay [8] relates to T1, Receptor-type tyrosine-protein kinase FLT3 (Homo sapiens), P36888 [D835Y].
T1 sequence (whole entry): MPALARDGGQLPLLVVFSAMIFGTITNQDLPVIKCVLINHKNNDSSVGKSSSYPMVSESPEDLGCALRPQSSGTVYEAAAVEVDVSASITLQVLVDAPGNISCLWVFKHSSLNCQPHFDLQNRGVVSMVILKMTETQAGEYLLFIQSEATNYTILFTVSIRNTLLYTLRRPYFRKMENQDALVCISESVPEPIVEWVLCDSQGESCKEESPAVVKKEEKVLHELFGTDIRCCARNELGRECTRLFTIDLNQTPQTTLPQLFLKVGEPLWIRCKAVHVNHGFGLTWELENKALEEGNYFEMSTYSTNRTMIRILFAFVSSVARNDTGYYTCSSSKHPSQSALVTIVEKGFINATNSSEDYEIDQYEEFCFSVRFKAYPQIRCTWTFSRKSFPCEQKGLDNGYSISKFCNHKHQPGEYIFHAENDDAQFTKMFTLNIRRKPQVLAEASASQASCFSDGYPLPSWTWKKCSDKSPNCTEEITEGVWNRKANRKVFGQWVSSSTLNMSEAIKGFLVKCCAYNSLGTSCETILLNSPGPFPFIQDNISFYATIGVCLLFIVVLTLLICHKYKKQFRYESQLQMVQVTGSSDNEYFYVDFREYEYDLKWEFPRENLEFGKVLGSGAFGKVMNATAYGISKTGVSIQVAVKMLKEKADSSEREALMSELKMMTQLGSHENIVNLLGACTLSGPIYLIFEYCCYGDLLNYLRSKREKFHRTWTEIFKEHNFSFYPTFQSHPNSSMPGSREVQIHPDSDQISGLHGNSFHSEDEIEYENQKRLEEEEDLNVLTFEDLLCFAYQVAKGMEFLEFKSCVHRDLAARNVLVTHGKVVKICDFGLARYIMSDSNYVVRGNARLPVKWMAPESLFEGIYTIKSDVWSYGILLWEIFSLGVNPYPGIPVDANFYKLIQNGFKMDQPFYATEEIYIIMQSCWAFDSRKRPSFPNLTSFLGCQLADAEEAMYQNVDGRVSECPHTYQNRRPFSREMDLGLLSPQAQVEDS
As to conditions: at 0.1 µM.

In assay [9] the target is Non-receptor tyrosine-protein kinase TYK2 (Homo sapiens) (UniProt P29597). As to conditions: at 1 µM.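 Further: values are mean percent inhibition of TYK2 kinase.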
Sequence of Non-receptor tyrosine-protein kinase TYK2 (Homo sapiens) (P29597 whole entry): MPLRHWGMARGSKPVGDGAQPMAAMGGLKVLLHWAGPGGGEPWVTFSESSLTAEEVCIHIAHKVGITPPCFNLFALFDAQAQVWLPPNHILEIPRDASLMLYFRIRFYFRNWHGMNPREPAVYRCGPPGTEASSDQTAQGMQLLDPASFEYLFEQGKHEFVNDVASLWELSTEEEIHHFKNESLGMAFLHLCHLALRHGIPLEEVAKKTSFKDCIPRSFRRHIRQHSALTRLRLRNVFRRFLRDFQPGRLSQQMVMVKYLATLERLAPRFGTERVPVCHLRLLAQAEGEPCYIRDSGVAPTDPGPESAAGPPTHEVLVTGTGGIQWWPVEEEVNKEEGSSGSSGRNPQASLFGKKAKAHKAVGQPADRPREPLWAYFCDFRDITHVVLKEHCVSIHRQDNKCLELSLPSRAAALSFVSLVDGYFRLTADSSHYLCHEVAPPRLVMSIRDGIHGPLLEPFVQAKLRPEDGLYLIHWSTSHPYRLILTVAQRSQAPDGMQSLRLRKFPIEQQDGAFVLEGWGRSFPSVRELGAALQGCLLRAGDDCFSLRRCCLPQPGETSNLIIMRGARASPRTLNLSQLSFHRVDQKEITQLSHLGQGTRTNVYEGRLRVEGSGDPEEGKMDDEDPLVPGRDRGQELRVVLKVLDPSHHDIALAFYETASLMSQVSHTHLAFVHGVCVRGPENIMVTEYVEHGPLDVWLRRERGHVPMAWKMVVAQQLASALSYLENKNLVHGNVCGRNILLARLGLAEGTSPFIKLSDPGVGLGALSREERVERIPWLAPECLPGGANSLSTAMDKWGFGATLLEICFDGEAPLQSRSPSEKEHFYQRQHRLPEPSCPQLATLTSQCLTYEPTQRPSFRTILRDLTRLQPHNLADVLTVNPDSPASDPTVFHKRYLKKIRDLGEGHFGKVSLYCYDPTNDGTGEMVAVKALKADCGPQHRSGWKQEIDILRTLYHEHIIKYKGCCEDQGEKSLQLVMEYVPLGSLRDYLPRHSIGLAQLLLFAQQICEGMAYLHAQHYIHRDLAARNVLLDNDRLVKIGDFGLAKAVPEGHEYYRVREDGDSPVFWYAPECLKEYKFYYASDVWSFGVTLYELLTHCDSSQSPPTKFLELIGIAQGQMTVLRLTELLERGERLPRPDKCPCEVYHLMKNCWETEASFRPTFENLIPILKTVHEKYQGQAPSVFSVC
Assay [10] has as its target T2, Tyrosine-protein kinase receptor TYRO3 (Homo sapiens) (UniProt Q06418).
T2 sequence (whole entry): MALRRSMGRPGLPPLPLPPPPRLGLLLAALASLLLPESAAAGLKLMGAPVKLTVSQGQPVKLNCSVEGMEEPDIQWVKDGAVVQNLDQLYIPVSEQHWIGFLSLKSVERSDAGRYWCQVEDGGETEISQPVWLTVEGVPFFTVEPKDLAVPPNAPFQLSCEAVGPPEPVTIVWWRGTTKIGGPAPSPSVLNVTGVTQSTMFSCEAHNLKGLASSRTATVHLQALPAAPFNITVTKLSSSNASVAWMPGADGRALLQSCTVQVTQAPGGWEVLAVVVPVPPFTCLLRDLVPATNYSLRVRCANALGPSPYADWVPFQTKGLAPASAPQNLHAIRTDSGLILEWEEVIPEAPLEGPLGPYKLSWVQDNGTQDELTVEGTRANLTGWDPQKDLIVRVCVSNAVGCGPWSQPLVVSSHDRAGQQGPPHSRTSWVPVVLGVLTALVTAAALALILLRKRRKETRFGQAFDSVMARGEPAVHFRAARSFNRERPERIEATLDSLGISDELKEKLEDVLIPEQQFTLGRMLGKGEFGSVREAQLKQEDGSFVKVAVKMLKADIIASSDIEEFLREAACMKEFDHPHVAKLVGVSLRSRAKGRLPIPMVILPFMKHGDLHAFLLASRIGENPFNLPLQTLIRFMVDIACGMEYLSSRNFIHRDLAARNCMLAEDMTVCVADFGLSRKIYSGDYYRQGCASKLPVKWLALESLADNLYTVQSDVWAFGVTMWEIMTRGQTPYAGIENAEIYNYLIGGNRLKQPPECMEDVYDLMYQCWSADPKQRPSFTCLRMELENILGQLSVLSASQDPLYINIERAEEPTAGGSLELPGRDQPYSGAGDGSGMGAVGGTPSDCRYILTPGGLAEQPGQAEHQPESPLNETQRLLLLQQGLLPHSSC
As to conditions: at 0.1 µM.

Assay [11] concerns the target T2, Tyrosine-protein kinase receptor TYRO3 (Homo sapiens). To be noted: at 1 µM.
The target of assay [12] is Tyrosine-protein kinase Yes (Homo sapiens) (UniProt P07947). As to conditions: at 0.1 µM.
The target is the same in assay [13]. To be noted: at 1 µM.
Assay [14] concerns the target T3, Tyrosine-protein kinase ZAP-70 (Homo sapiens) (UniProt P43403).
T3 sequence (whole entry): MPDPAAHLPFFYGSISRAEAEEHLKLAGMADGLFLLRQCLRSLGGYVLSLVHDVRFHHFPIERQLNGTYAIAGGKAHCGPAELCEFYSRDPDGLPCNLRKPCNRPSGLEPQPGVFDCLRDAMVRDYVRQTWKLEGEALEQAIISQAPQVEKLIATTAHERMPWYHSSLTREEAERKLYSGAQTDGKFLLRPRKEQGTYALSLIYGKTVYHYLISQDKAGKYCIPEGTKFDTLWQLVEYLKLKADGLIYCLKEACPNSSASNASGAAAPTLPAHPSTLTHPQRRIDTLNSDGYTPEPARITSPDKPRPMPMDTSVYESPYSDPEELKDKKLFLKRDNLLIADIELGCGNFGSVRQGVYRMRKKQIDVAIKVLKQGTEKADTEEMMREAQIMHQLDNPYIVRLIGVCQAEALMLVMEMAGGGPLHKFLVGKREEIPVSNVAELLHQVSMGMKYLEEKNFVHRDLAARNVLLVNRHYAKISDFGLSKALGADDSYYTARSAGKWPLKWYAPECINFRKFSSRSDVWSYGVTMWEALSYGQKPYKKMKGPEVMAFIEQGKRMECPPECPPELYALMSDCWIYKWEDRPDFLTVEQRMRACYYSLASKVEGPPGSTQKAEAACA
To be noted: at 0.1 µM.

Assay [15] addresses T3, Tyrosine-protein kinase ZAP-70 (Homo sapiens). As to conditions: at 1 µM.
Assay [16] addresses Serine/threonine-protein kinase B-raf (Homo sapiens) (UniProt P15056). As to conditions: at 0.1 µM.
For assay [17] the target is unchanged. As to conditions: at 1 µM.
In assay [18] the test system is Serine/threonine-protein kinase B-raf (Homo sapiens), P15056 [V600E]. To be noted: at 0.1 µM.
Sequence of Serine/threonine-protein kinase B-raf (Homo sapiens), P15056 [V600E] (P15056 whole entry V600E): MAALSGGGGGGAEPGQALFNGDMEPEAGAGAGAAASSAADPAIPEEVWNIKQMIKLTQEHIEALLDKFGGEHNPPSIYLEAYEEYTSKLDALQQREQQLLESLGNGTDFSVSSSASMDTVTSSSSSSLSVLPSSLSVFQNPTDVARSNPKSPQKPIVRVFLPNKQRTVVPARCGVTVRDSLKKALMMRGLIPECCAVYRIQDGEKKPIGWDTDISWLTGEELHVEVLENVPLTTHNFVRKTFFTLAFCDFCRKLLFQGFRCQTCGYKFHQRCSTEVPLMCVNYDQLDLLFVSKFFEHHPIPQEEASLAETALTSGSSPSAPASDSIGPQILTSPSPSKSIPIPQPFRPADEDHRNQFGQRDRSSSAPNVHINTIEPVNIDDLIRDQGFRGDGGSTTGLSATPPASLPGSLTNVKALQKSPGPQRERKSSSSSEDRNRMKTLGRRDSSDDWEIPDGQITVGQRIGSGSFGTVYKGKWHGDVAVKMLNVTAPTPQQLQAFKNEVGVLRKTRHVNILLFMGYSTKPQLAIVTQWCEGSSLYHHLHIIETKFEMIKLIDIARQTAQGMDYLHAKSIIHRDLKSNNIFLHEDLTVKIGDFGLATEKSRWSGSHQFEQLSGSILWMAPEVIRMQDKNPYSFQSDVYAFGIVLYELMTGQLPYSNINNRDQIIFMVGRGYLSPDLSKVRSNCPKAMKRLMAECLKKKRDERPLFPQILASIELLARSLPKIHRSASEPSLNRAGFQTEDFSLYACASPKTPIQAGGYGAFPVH
For assay [19] the test system is unchanged. To be noted: at 1 µM.
For assay [20], the target named is RAF proto-oncogene serine/threonine-protein kinase (Homo sapiens) (UniProt P04049). To be noted: at 0.1 µM.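 Further: values are mean CRAF kinase inhibition from profiling of the GSK Published Kinase Inhibitor Set.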

Sequence of Tyrosine-protein kinase Fgr (Homo sapiens) (P09769 2-529 limits assumed): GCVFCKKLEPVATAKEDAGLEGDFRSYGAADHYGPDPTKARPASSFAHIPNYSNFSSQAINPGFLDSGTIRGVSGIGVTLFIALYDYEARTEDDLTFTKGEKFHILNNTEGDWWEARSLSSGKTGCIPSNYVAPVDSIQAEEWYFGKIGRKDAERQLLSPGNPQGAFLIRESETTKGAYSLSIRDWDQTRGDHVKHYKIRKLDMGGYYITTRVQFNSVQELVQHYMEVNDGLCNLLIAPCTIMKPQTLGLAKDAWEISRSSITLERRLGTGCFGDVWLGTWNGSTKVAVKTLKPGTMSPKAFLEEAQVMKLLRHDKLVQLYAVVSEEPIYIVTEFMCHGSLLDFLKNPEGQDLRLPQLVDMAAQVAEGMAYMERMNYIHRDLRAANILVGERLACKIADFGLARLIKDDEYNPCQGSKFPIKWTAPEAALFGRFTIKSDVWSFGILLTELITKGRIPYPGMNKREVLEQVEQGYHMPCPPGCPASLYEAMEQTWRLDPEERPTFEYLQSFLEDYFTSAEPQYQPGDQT
Sequence of Fibroblast growth factor receptor 4 (Homo sapiens) (P22455 22-802 limits assumed): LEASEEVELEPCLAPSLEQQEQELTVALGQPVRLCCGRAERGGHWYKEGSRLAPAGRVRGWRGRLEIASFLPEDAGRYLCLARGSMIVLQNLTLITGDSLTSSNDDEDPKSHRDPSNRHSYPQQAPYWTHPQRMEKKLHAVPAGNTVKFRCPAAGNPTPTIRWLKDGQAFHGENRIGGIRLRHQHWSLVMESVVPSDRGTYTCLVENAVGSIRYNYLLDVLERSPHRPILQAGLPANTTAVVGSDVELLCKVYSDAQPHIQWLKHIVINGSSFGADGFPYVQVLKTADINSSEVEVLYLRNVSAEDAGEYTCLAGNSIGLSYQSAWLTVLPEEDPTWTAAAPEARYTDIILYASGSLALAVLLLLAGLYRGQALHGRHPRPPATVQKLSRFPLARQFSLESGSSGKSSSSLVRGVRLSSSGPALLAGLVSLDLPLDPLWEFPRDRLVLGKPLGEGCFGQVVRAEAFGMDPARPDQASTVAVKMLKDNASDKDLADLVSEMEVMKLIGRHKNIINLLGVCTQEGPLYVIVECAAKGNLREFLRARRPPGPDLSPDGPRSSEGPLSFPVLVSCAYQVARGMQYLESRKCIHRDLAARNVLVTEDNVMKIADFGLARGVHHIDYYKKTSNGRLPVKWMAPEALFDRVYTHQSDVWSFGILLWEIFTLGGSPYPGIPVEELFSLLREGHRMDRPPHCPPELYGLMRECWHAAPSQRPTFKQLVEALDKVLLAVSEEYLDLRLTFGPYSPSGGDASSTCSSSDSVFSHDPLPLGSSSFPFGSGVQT
Sequence of Serine/threonine-protein kinase B-raf (Homo sapiens) (P15056 whole entry): as the sequence (P15056 whole entry V600E) above, with E600V counted along it

In the case of `O=C(Nc1n[nH]c2nc(-c3ccco3)ccc12)C1CC1`, the inhibition in [1] was 2.6%; in [2], 0.22%; in assay [3], 4.92%; in [4] it was 1.05%; in assay [5] it was 7.88%; in assay [6] it was 0.89%. Besides, the inhibition in [7] was 9.22%; in [8] it was -0.89%; in assay [9] it was -1.09%; in [10] it was 2.23%; in assay [11] it was 8.73%; in assay [12], 0.35%. Further, the inhibition in [13] was 0.02%; in assay [14] it was 0.28%; in [15], 0.47%; in assay [16] it was 1.98%; in assay [17], 3.43%; in [18] it was 1.17%. Further, the inhibition was determined as 4.38% in assay [19] and 4.75% in [20].

Consider `COc1cc(Nc2ncc(-c3ccccc3)o2)cc(OC)c1OC`, for which the inhibition was found to be 1.36% in assay [1]; 3.9% in assay [2]; 29.4% in assay [3]; 8.63% in [4]; 61.7% in assay [6]; 90.8% in assay [7]. The inhibition in assay [8] was 14.2%; in assay [9], 6.55%; in assay [10], -1.23%; in assay [11] it was 1.3%; in [12] it was 11.5%; in assay [13], 46.6%. For the same compound, the inhibition in assay [14] is -2.95%; in assay [15], 0.62%; in [16], -1.68%; in assay [17], -1.94%; in assay [18] it was -1.66%; in [19], -1.09%. The inhibition in assay [20] is -3.29%.

Regarding `NS(=O)(=O)c1ccc(Nc2cc(-c3ccc(O)c(F)c3)n[nH]2)cc1`, the inhibition came out at 0.53% in assay [1]; 0.78% in [2]; 13.7% in [3]; 2.34% in [4]; 14.3% in [5]; 33.7% in assay [6]. For the same compound, the inhibition in assay [7] was 79.4%; in [8] it was 5.5%; in assay [9], 5.71%; in [10], 8.31%; in assay [11] it was 52.3%; in assay [12] it was -3.77%. Besides, the inhibition was 11.7% in [13]; -4.38% in [16]; -2.42% in [17]; -4.83% in assay [18]; -3.52% in [19]; -4.11% in assay [20].

For the compound `COc1cccc(/C=N/Nc2ncnc3c2cnn3-c2cccc(OC)c2)c1`, the inhibition in [1] worked out at 0.32%; in [2], 1.37%; in assay [3], 8.08%; in assay [4], 3.79%; in assay [5], 0.71%; in assay [6], 0.18%. The inhibition in assay [7] was 4.83%; in [8], -0.05%; in assay [9], -1.11%; in assay [10], 3.49%; in assay [11], 4.49%; in [12], 2.39%. For the same compound, the inhibition in [13] is 8.43%; in assay [14], 1.23%; in assay [15], 2.81%; in assay [16], 4.82%; in [17], 6.54%; in assay [18], 4.25%. Moreover, the values for the inhibition in [19] and in [20] were 4.68% and 1.07%, respectively.

With `Fc1ccc(-c2ncn(C3CCNCC3)c2-c2ccnc(Oc3ccc4c(c3)OCO4)n2)cc1`, the inhibition in assay [1] came to 0.91%; in assay [2] it was 3.23%; in assay [3], 7.38%; in assay [4] it was 0.92%; in assay [5], 2.35%; in assay [6], 4.05%. Besides, the inhibition in [7] is 7.47%; in [8], -0.87%; in assay [9] it was -3.97%; in assay [10] it was 1.93%; in [11] it was 3.42%; in assay [12] it was 3.41%. Also, the inhibition in [13] was 3.52%; in [14] it was 0.26%; in assay [15], -6.92%; in assay [16], 7.39%; in [17], 12.7%; in assay [18], 6.25%. In addition, the inhibition is 8.22% in assay [19] and 1.31% in assay [20].

For `COC(=O)Nc1nc2ccc(Sc3ccc(NC(=O)Nc4cc(C(F)(F)F)ccc4F)cc3)cc2[nH]1`, the inhibition is -0.24% in [1]; 1.66% in assay [2]; 3.71% in assay [3]; 4.5% in assay [4]; 37.7% in [5]; 4.87% in assay [6]. Further, the inhibition in assay [7] was 32.6%; in assay [9], 0.01%; in [10] it was 1.03%; in assay [11] it was 21.9%; in [12], -0.49%; in assay [13], 5.58%. In addition, the inhibition in assay [14] is 3.14%; in assay [15] it was -0.65%; in [16], 1.01%; in assay [17], 14.8%; in assay [18], -0.53%; in [19], 17.5%. For the same compound, in assay [20], the inhibition was -1.08%.

Take `CCC(=O)Nc1ccc(C)c(-c2ccc(C(=O)NCC3CC3)cc2)c1`: the inhibition in assay [1] was 1%; in [2] it was 1.7%; in [3], 4.31%; in assay [4] it was 0.67%; in assay [5] it was 4.22%; in assay [6], 3.07%. The inhibition in assay [7] is 3.74%; in assay [9] it was -0.87%; in [10] it was 2.6%; in assay [11], 2.68%; in assay [12], 3.12%; in [13], 4.01%. The inhibition in [14] is -4.93%; in assay [15], 1.46%; in assay [16], 4.61%; in [17], 4.76%; in [18], 3.97%; in assay [19] it was 4.63%. Besides, the inhibition in assay [20] amounted to 2.89%.

In the case of `Cc1nnc(-c2ccc(C)c(-c3ccc(C(=O)NCc4ccc(Cl)cc4)cc3)c2)o1`, the inhibition in [1] is -3.75%; in assay [2], 4.76%; in [3], 1.82%; in [4] it was 2.48%; in assay [5] it was 2.52%; in assay [6], 2.13%. Also, the inhibition is 0.77% in [7]; 2.22% in assay [8]; -3.78% in [9]; 2.85% in [10]; 3.57% in assay [11]; 2.58% in assay [12]. Besides, the inhibition in [13] was 5.29%; in assay [15] it was -3.27%; in assay [16], 5.55%; in [17], 4.07%; in assay [18], 6.27%; in [19], 3.85%. In addition, the inhibition in [20] is 8.41%.

These data come from ChEMBL document CHEMBL1961873, “Compounds: GSK PKIS; Assays: Nanosyn kinase panel” (2012).
